Data as given in the supplement of paper PMC6555819.

Tested on: PPARa:RXRa (NR concentration 270 nM, RXRa partner concentration 90 nM)
Test: PBM binding z-score (relative to random genomic background probes); higher = stronger binding; sequences stand for … in GC…GCGATTGACAGCGTAGAATGAAGG
Summary of the method: (§1)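 For binding z-scores, the reference was random background probes on custom Agilent 4×180K protein-binding microarrays. These arrays were incubated 1 h with ligand-free nuclear receptor dimers in PBS pH 7.4, 2% milk, 0.02% Triton X-100, 1 mM DTT, 0.2 mg/mL BSA and 0.4 mg/ml salmon testes DNA. Fluorescence was scanned after antibody detection of each partner (one per run) and regression-normalized.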

Row | Sequence | PBM binding z-score
1 | CCTAGTTGGTCAGCAGGTCACACACCGGATATGA | 2.85
2 | TGAAGGAGGTTAAAGATCAGGGAACGTGGCGTCG | 3.67
3 | GCTAGCAGGCCAATTGGGTCACTCAATGACGGGC | 1.83
4 | TCAGACTGGTGAAGGTAACTCAGGTACGCAGTCG | 0.467
5 | CAGCCTAGGTCACGGCCAGTATAGGAGGAACGTT | 4.72
6 | CTCGAAAGGTCGTGCTCAGGTGAGTAAACCAAAC | 4.92
7 | GCTTGAAGATCAAGGTTAAGAAAGACTAAGCTAA | 1.44
8 | CCTAGCAGGCCGGGGTCACTCAAGCATTTCGCTT | 4.93
9 | CAGCCTAGGTCAGGGCCACTATAGGAGGAACGTT | 2.18
10 | CCGACTGGAGCAAAGGTTACCATACTCAGTACGA | 4.5
11 | TGAATGAGGTTATAAGATCTGGGAACGTTGCAAA | 2.54
12 | GATACAGGGTCAGCTAGAGGCCAGGGTATGGAAA | 4.43
13 | ACACACAGGTGATGAAGGTAACTCAGGCTATCAT | 0.299
14 | AGCTCTAGGTAAAGATAGTTCAGTGAATGCAAAT | 0.354
15 | CCTACTGGGCCAAAAAGGTCAATGATGCCGATAA | 4.92
16 | GCTCGGACGACAAGGTCAGAGCTTTGTCCGTAGA | 2
17 | GGAACGAGGGCAAAGTTGATAGCTTCTGTCGACG | 3.85
18 | ATATGTGGGTTACATCCGGGTCATTCAGGCTATG | 4.12
19 | CGAACTAGGTCATTGACAGGACTGTGAATAGTAA | 4.71
20 | TGAATGAGGTTATAAGATTAGGGAACGTTGCAAA | 2.29

Row | Sequence | PBM binding z-score
21 | GCTAGTTGCTCAGTAAAAGGTCACACACCGGTCG | 4.42
22 | TTACCAAGGTGAGCTGAGGTCGTTAATCCAACTC | 1.4
23 | ACAGACAGGTGAGTGAAGGTAACTCATCTGGACG | -0.155
24 | GCGACTGGGGCATCAGCAGGTTATCATAACTTAA | 1.38
25 | ACTATTAGTTGACTTAGGGTAACCGATACGACGC | 0.468
26 | TCTCGGAGGACAGGAAGGTCAGAGCTTTCCAGAG | 1.87
27 | CTGCCTAGGTCAGGGCCAGTATAGGAGGAACGTT | 1.88
28 | TGAATGAGGTTATAAAATCAGGGAACGTTGCAAA | 2.15
29 | ACAGACAGGTGATGAAGGTGACTCAGGCTATCAT | 0.764
30 | CGACCAAGGTCATAGGAGGTCAGTGAAGACAGAT | 5.7
31 | GTTACAGGGTCAGCTAGAGGCCAGAGTATGGAAA | 4.41
32 | CCTTACGGGTCACTGACAGGTTATACCATTTGGA | 5.07
33 | ATCTCTAGGTAAAGTTCAGTGAGAGATCGATAGA | 2.42
34 | ATCTCTAGGTAACAAATTCAGTGAAAGAGAGGAC | 0.552
35 | CGTCCAAGGTCAAGGTCAGTGTAAGAGACTCGAA | 5.87
36 | CGTACAAGGTCAGAGAGGTCAGTGAATGCCGAGT | 5.09
37 | ACTTACGGGTAAACGAGGTTATAGCACGCGTATA | 2.01
38 | GCTGCTAGGTCAGGTGGGTCAGCTAACGGGTACG | 2.34
39 | CCTACTGTGCCACGAAAGGTCATTGATTCAGTGA | 4.62
40 | CCTGCTAGGTCAATGGTCAGCAAAAGCAGCTCGC | 3.32

Tested on: PPARg:RXRa (NR concentration 180 nM, RXRa partner concentration 90 nM)
Test: as above
Summary of the method: as §1

Row | Sequence | PBM binding z-score
41 | CCTAGTTGGTCAGCAGGTCACACACCGGATATGA | 2.27
42 | TGAAGGAGGTTAAAGATCAGGGAACGTGGCGTCG | 4.96
43 | GCTAGCAGGCCAATTGGGTCACTCAATGACGGGC | 1.01
44 | TCAGACTGGTGAAGGTAACTCAGGTACGCAGTCG | 0.185
45 | CAGCCTAGGTCACGGCCAGTATAGGAGGAACGTT | 4.54
46 | CTCGAAAGGTCGTGCTCAGGTGAGTAAACCAAAC | 2.7
47 | GCTTGAAGATCAAGGTTAAGAAAGACTAAGCTAA | 0.0751
48 | CCTAGCAGGCCGGGGTCACTCAAGCATTTCGCTT | 2.5
49 | CAGCCTAGGTCAGGGCCACTATAGGAGGAACGTT | 1.36
50 | CCGACTGGAGCAAAGGTTACCATACTCAGTACGA | 8.49
51 | TGAATGAGGTTATAAGATCTGGGAACGTTGCAAA | 1.01
52 | GATACAGGGTCAGCTAGAGGCCAGGGTATGGAAA | 3.61
53 | ACACACAGGTGATGAAGGTAACTCAGGCTATCAT | 0.913
54 | AGCTCTAGGTAAAGATAGTTCAGTGAATGCAAAT | 0.0941
55 | CCTACTGGGCCAAAAAGGTCAATGATGCCGATAA | 3.36
56 | GCTCGGACGACAAGGTCAGAGCTTTGTCCGTAGA | 0.028
57 | GGAACGAGGGCAAAGTTGATAGCTTCTGTCGACG | 6.78
58 | ATATGTGGGTTACATCCGGGTCATTCAGGCTATG | 5.38
59 | CGAACTAGGTCATTGACAGGACTGTGAATAGTAA | 7.38
60 | TGAATGAGGTTATAAGATTAGGGAACGTTGCAAA | 1.15

Row | Sequence | PBM binding z-score
61 | GCTAGTTGCTCAGTAAAAGGTCACACACCGGTCG | 2.23
62 | TTACCAAGGTGAGCTGAGGTCGTTAATCCAACTC | 0.0208
63 | ACAGACAGGTGAGTGAAGGTAACTCATCTGGACG | 0.684
64 | GCGACTGGGGCATCAGCAGGTTATCATAACTTAA | 0.968
65 | ACTATTAGTTGACTTAGGGTAACCGATACGACGC | 0.907
66 | TCTCGGAGGACAGGAAGGTCAGAGCTTTCCAGAG | -0.0448
67 | CTGCCTAGGTCAGGGCCAGTATAGGAGGAACGTT | 0.668
68 | TGAATGAGGTTATAAAATCAGGGAACGTTGCAAA | 0.802
69 | ACAGACAGGTGATGAAGGTGACTCAGGCTATCAT | 0.82
70 | CGACCAAGGTCATAGGAGGTCAGTGAAGACAGAT | 6.04
71 | GTTACAGGGTCAGCTAGAGGCCAGAGTATGGAAA | 3.35
72 | CCTTACGGGTCACTGACAGGTTATACCATTTGGA | 4.22
73 | ATCTCTAGGTAAAGTTCAGTGAGAGATCGATAGA | 3.37
74 | ATCTCTAGGTAACAAATTCAGTGAAAGAGAGGAC | 0.558
75 | CGTCCAAGGTCAAGGTCAGTGTAAGAGACTCGAA | 6.25
76 | CGTACAAGGTCAGAGAGGTCAGTGAATGCCGAGT | 4.76
77 | ACTTACGGGTAAACGAGGTTATAGCACGCGTATA | 0.93
78 | GCTGCTAGGTCAGGTGGGTCAGCTAACGGGTACG | 1.65
79 | CCTACTGTGCCACGAAAGGTCATTGATTCAGTGA | 3.72
80 | CCTGCTAGGTCAATGGTCAGCAAAAGCAGCTCGC | 4.8
